The results in this text go back to PubChem BioAssay (Tox21).

Activity calls are given as the source filed them. Where a call stands in place of a potency, no number is given. Calls follow the shape of the dose curve; as a rule, active = well fitted activation curve with a large enough effect in the repeat runs; inconclusive = weak or mixed curves; inactive = flat fitted curve, though single readings scatter.
Potency is read from the fitted curve at half-maximal effect.

This assay can be described thus: A CellTox Green Cytotoxicity Assay to monitor cytotoxicity in HEK293 cells - 0 hour (AID 1224869). Also: nearly all actives have a fitted effect of over 50% in size. The following applies: CellTox Green fluorescence; series mostly up to 76.8 µM. An excerpt: National Center for Advancing Translational Sciences [NCATS]
NIH Chemical Genomics Center [NCGC]
U.S. Environmental Protection Agency [EPA]
National Institutes of Environmental Health Sciences [NIEHS]
National Toxicology Program [NTP]
Cell-based models are critical for drug discovery. Determining the natural cytotoxic effects resulting from test compounds is an essential research activity. A CellTox Green Cytotoxicity Assay to monitor cytotoxicity in real time of continues cell culture during 40 hours of the compound treatment was used to screen Tox21 10K library compounds in Hek293 cells. CellTox Green Cytotoxicity Assay is a nonlytic, homogeneous, biofluorescent method to measure cytotoxicity in cell culture after experimental manipulation. The assay system uses a proprietary asymmetric cyanine dye that is excluded from viable cells but preferentially stains the dead cell's DNA. […] Viable cells produce no appreciable increases in fluorescence. Therefore, the fluorescence signal produced by the binding interaction with dead cell DNA is proportional to cytotoxicity.
The mixture of Hek293 cell suspension and reagents were dispensed at 600cells/6 ul/well in 1536-well tissue culture treated black solid bottom plates using a Multidrop dispenser. After the assay plates were incubated at a 37 C/5% CO2 incubator for 5 hours, 23 nL of compounds dissolved in DMSO, positive and negative controls was transferred to the assay plate by a pintool work station. The plates were incubated at 37 C for 40 hours. The fluorescence intensity were measured at 0h, 8h, 16h, 24h, 32h and 40h time points using ViewLux plate reader during compound treatment.
For the compound `Cc1ccc(C(=O)Cl)cc1`, the Potency entry was “inactive”. As for `CC(C)(C)c1cc([N+](=O)[O-])cc(C(C)(C)C)c1O`, the entry is “inactive”. For the compound `Cc1c(Cl)c(=O)oc2cc(OP(=O)(OCCCl)OCCCl)ccc12`, the Potency entry is “inactive”.

As to `CS(=O)(=O)c1ccc(C(=O)C2C(=O)CCCC2=O)c([N+](=O)[O-])c1`, the Potency is 44.4 µM (active). In the case of `Oc1ccc2ccc3cccc4ccc1c2c34`, the Potency result is “inactive”. As for `O=c1[nH]c2ccccc2n1CCCN1CCC(n2c(=O)[nH]c3cc(Cl)ccc32)CC1`, the entry is “inactive”; as for `Clc1ccc(-c2ccc(Cl)c(Cl)c2Cl)c(Cl)c1Cl`, “inactive”. `Clc1ccc(CSC(Cn2ccnc2)c2ccc(Cl)cc2Cl)cc1` (stereo not given): the Potency result was “inactive”.

Turning to `OC(Cc1ccccc1Cl)(Cn1cncn1)C1(Cl)CC1` (stereo not given), the Potency entry is “inactive”. `Nc1ccccc1C(=O)OC/C=C/c1ccccc1`: the Potency result is “inactive”. As for `Clc1ccc(CCC(Cn2ccnc2)Sc2c(Cl)cccc2Cl)cc1` (stereo not given), the Potency result is “inactive”. For `COP(=O)(CCC(=O)NCO)OC`, the Potency result was “inactive”.

Regarding `Nc1c(Oc2ccccc2)cc(O)c2c1C(=O)c1ccccc1C2=O`, the Potency entry is “inactive”. As for `CC(C)CC(C)(c1ccc(O)cc1)c1ccc(O)cc1`, the entry is “inactive”; as for `Oc1ccc(C(=C(Cl)Cl)c2ccc(O)cc2)cc1`, “inactive”. Consider `ClC1=C(Cl)[C@]2(Cl)[C@@H]3[C@@H]4C[C@@H]([C@H]5O[C@@H]45)[C@@H]3[C@@]1(Cl)C2(Cl)Cl`, for which the Potency is 43.6 µM (active). Regarding `CC1(C)C(/C=C(\Cl)C(F)(F)F)C1C(=O)OC(C#N)c1cccc(Oc2ccccc2)c1` (stereo not given), the Potency result was “inactive”.

Take `Cc1ccc(OP(=O)(Oc2ccccc2)Oc2ccccc2)cc1`: the Potency entry is “inactive”. For the compound `Fc1ccc(Oc2ccnc3cc(Cl)cc(Cl)c23)cc1`, the Potency entry was “inactive”.

On to `C=CC(=O)OCC(COC(=O)C=C)(COC(=O)C=C)COC(=O)C=C`, for which the Potency entry was “inactive”.

For `C[C@]12Cc3nonc3C[C@@H]1CC[C@@H]1[C@@H]2CC[C@@]2(C)[C@H]1CC[C@]2(C)O`, the Potency entry was “inactive”. On to `Nc1ccc([N+](=O)[O-])cc1Cl`, for which the Potency entry is “inactive”. As for `c1ccc(Nc2ccc3ccccc3c2)cc1`, the entry is “inactive”. For `CC(O)C#N` (stereo not given), the Potency entry is “inactive”. `ClCc1ccc(Cl)cc1Cl`: the Potency result is “inactive”.

`CCOP(=S)(OCC)SCCS(=O)(=O)CC`: the Potency entry was “inactive”. As for `Clc1ccc(C(c2ccccc2Cl)C(Cl)(Cl)Cl)cc1` (stereo not given), the entry is “inactive”. With `Oc1c(Br)c(Br)c(Br)c(Br)c1Br`, the Potency result was “inactive”. As for `CN(C)C(=S)S`, the entry is “inactive”. As for `Clc1ccc(COC(Cn2ccnc2)c2ccc(Cl)cc2Cl)cc1` (stereo not given), the entry is “inactive”; as for `O=C(O)C1C2CCC(O2)C1C(=O)O` (stereo not given), “inactive”. As for `CCCN(CC)CC1COC2(CCC(C(C)(C)C)CC2)O1` (stereo not given), the entry is “inactive”; as for `Cc1cc(Cl)ccc1O[C@H](C)C(=O)O`, “inactive”; as for `CC(C)(O)c1cnn2c(-c3ccc(F)c(-c4c(F)cccc4C#N)c3)cnc2n1`, “inactive”.

In the case of `Cc1cc(C)cc(OP(=O)(Oc2cc(C)cc(C)c2)Oc2cc(C)cc(C)c2)c1`, the Potency entry is “inactive”. As for `CC(C)(C)C(O)C(Oc1ccc(-c2ccccc2)cc1)n1cncn1` (stereo not given), the entry is “inactive”; as for `CC(=O)c1cc(C(C)(C)C)cc2c1CCC2(C)C`, “inactive”; as for `C=COCCCl`, “inactive”.

Take `O=c1ssc(Cl)c1Cl`: the Potency entry was “inactive”. Consider `CC(C)(C)OO`, for which the Potency result was “inactive”.
